The whole screen tested about 220,000 compounds, of which about 2,000 (0.91%) were called active. Another 2% or so got no clear call; they are omitted. No stated cut-off is given here; in the data, inconclusive means inhibition above about 80% without an active follow-up result; inactive means below that; test concentration not stated here. Only a sample is shown. Results with a measured potency or affinity are listed apart.
Assay: M. tuberculosis H37Rv growth inhibitors, H37Rv strain (AID 1626);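 further: bacteria incubated seven days before Alamar blue readout; 0% = bacteria only wells and 100% = bacteria with antibiotic wells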
Conditions: stronger effect = higher value, concentration not given here
With `Cc1cccc(-n2ncc3c(Nc4ccc(F)cc4)ncnc32)c1` the inhibition was 8.29% (inactive). With `COc1ccc(N2C(=O)c3ccccc3S2(=O)=O)cc1` the inhibition was -3.28% (inactive). With `COc1ccc(CN2CN=C(Nc3nc4ccccc4s3)NC2)cc1` the inhibition was -0.93% (inactive). In the case of `CCNC(=S)N/N=C/c1ccc(OCCOc2ccccc2C)cc1`, the inhibition was -4.17% (inactive). With `COC(=O)c1ccc(CNC(=O)COc2ccccc2Br)o1` the inhibition was 5.3% (inactive). For `CC[n+]1ccccc1/C=C/Nc1ccccc1`, the inhibition was -7.49% (inactive). With `O=C(CSc1nccc(=O)[nH]1)Nc1ccc(F)c(Cl)c1` the inhibition was -0.08% (inactive). With `O=C(CSc1nccc(=O)[nH]1)Nc1ccc2c(c1)OCCO2` the inhibition was 31.1% (inactive). In the case of `S=c1[nH]nc(-c2ccncc2)n1/N=C/C(Cl)=C\c1ccccc1`, the inhibition was 6.36% (inactive). With `COc1cc(CNc2ncn[nH]2)ccc1OCc1cccc(C)c1` the inhibition was 5.16% (inactive). In the case of `COc1ccc(O)c(C(=O)c2cnc3c(c2)CN(C)C(=O)N3)c1`, the inhibition was -1.06% (inactive). In the case of `CC1(C)CC(NC(=O)c2ccccn2)CC(C)(C)N1O`, the inhibition was 1.26% (inactive). For `S=C1NCCNC(=S)NCCOCCOCCOCCN1`, the inhibition was -1.99% (inactive). With `Cc1cc(NCCCN2CCOCC2)n2ncc(-c3ccccc3)c2n1` the inhibition was 7.39% (inactive). In the case of `CC(C)(C)c1cc(-n2ccnc2)n2ncc(-c3ccc(Cl)cc3)c2n1`, the inhibition was 6.96% (inactive). For `Clc1ccc(-n2ncc3c(NCCCn4ccnc4)ncnc32)cc1`, the inhibition was -5.48% (inactive). For `Cc1cc(NCCCn2ccnc2)n2ncc(-c3ccccc3)c2n1`, the inhibition was 18.5% (inactive). For `COC(=O)c1cc(Br)c(=O)n(CCC2=CCCCC2)c1`, the inhibition was -7.27% (inactive). For `O=C(NC(=S)Nc1ccc(CN2CCOCC2)cc1)c1ccco1`, the inhibition was -0.41% (inactive). With `COc1ccc(-c2[nH]ncc2CN2CCC(N3CCSCC3)CC2)c(F)c1` the inhibition was -0.36% (inactive). For `Cc1ccc(-c2nn(-c3ccccc3)cc2/C=N/NC(=O)c2ccc(Br)o2)cc1`, the inhibition was 0.66% (inactive). With `Clc1ccc(Cl)c(OCCCCNCc2ccccc2)c1` the inhibition was 11.2% (inactive). With `Clc1cc(Br)ccc1OCCCNCc1ccccc1` the inhibition was 23% (inactive). In the case of `Cc1ccc(C)c(OCCCC(=O)Nc2ccc(N3CCOCC3)cc2)c1`, the inhibition was -9.52% (inactive). In the case of `Cn1c(SCC(=O)N2CCOCC2)nnc1-c1cnccn1`, the inhibition was -10.3% (inactive). With `CCCCOc1ccc(C(=O)Nc2cc(C)c(OCC(=O)N3CCOCC3)c(C)c2)cc1` the inhibition was -1.36% (inactive). In the case of `CCC(C)[C@H](N)c1nnc(SCC(=O)c2ccc(Cl)cc2)o1` (stereo partly specified), the inhibition was -1.21% (inactive). For `Cn1c(SCCCC(=O)c2ccc(F)cc2)nnc1-c1ccncc1`, the inhibition was 5.49% (inactive). For `CC1=C(CCN2CCN(C3CCCC3)C(CCO)C2)C(C)(C)CCC1` (stereo unspecified), the inhibition was 3.37% (inactive). With `CC1=C(CCN2CCN(C(C)C)C(CCO)C2)C(C)(C)CCC1` (stereo unspecified) the inhibition was 1.16% (inactive). With `CC1(C)Oc2ccc3ccc(=O)oc3c2/C(=C/Nc2ccccn2)C1=O` the inhibition was -6.19% (inactive). For `COc1ccc(OC)c(CCNC(=O)C(=O)Nc2ccc3nc4n(c(=O)c3c2)CCCCC4)c1`, the inhibition was 9.2% (inactive). For `COc1cc2c(cc1N/C=C(\C#N)c1nc(-c3ccc(F)cc3)cs1)oc1ccccc12`, the inhibition was 5.47% (inactive). With `Cc1ccc(-c2csc(/C(C#N)=C/Nc3ccc4c(c3)OCCO4)n2)cc1` the inhibition was -3.12% (inactive). In the case of `CCN(CC)CCOC(=O)c1cccc(OC)c1`, the inhibition was -3.6% (inactive). In the case of `N#C/C(=C\Nc1ccc2c(c1)OCCO2)c1nc(-c2ccccc2)cs1`, the inhibition was -0.56% (inactive). For `COc1cccc(-c2csc(/C(C#N)=C/Nc3cc4oc5ccccc5c4cc3OC)n2)c1`, the inhibition was 6.75% (inactive). With `COc1ccc(-c2csc(/C(C#N)=C/Nc3ccc4c(c3)OCCO4)n2)cc1` the inhibition was 5.83% (inactive). For `Cn1c(=O)c2c(ncn2CC(=O)OCC(=O)NCc2ccc(Cl)cc2)n(C)c1=O`, the inhibition was -4.25% (inactive). In the case of `CCOC(=O)CSC(CC)C(=O)Nc1nnc(CC)s1` (stereo unspecified), the inhibition was 8.43% (inactive). For `Cc1cc(Cl)ccc1N(CC(=O)NCc1ccc2c(c1)OCO2)S(C)(=O)=O`, the inhibition was -3.37% (inactive). For `O=C(CCC(=O)c1cccs1)OCc1nc2ccccc2s1`, the inhibition was -8.64% (inactive). In the case of `CC[C@@H](CO)C1CC2NC3CC4(c5ccccc5N(C)[C@@H]24)C(O)C31` (stereo partly specified), the inhibition was -2.7% (inactive). In the case of `COc1ccc(/C=N/N2C(=O)c3ccccc3C2=O)cc1`, the inhibition was 1.55% (inactive). In the case of `CCCCC(=O)Nc1nc(C)c(-c2csc(Nc3ccccc3OC)n2)s1`, the inhibition was 6.85% (inactive). In the case of `CCCCCC(=O)Nc1nc(C)c(-c2csc(Nc3ccccc3OC)n2)s1`, the inhibition was 3.41% (inactive). For `CCN(CC)CCCN1C(=O)C(O)=C(C(=O)c2cc3ccccc3o2)C1c1ccccn1` (stereo unspecified), the inhibition was -1.65% (inactive). For `N#CCSCC(=O)Nc1ccc(Cl)cc1`, the inhibition was -6.68% (inactive). In the case of `Cc1ccc(NC(=O)CSCC#N)cc1`, the inhibition was -3.07% (inactive). In the case of `Cc1ccc(S(=O)(=O)NCCC(=O)Nc2ccc(Cl)c(Cl)c2)cc1C`, the inhibition was 68.7% (inactive). With `CC(=O)Nc1ccc(S(=O)(=O)NCCC(=O)Nc2ccc(C)c(Cl)c2)cc1` the inhibition was 1.88% (inactive). For `O=C(Nc1cccc(S(=O)(=O)NC2=NCCCCC2)c1)c1cc(-c2ccncc2)nc2ccccc12`, the inhibition was 5.09% (inactive). For `CNc1nc(N)c(C(=O)C23CC4CC(CC(C4)C2)C3)s1`, the inhibition was 7.78% (inactive). For `CC1CN(c2ncc(/C=N/NC(=O)c3ccccc3O)s2)CC(C)O1` (stereo unspecified), the inhibition was 48% (inactive). For `OCCOCCN1CCN(C(c2ccccc2)c2ccc(Cl)cc2)CC1` (stereo unspecified), the inhibition was -10.7% (inactive). For `c1ccc(OCCOCCN2CCOCC2)cc1`, the inhibition was 8.38% (inactive). With `O=C(NN1CCN(Cc2ccccc2)CC1)c1ccc(Cl)cc1` the inhibition was -1.31% (inactive). For `CCOC(=O)c1cc(=O)c2ccc(OCC(=O)Nc3ccccc3)cc2o1`, the inhibition was 3.25% (inactive). For `CC(C)(C)OC(=O)COc1cc(O)c2c(=O)cc(-c3ccccc3)oc2c1`, the inhibition was 5.56% (inactive). In the case of `CCOC(=O)c1cccc(COC(=O)c2cccc(-c3nnc(-c4ccccc4)o3)c2)c1`, the inhibition was 2.8% (inactive). For `NC(=O)COc1ccc2oc(-c3ccccc3)cc(=O)c2c1`, the inhibition was 1.94% (inactive). With `CCOc1ccc(-c2nnc(-c3ccccc3)o2)cc1` the inhibition was 8.69% (inactive). With `CCc1ccc(C(=O)COC(=O)c2ccc(-c3nnc(-c4ccccc4)o3)cc2)cc1` the inhibition was -8.3% (inactive). With `O=C(COc1cc(O)c2c(=O)cc(-c3ccccc3)oc2c1)c1ccccc1` the inhibition was -4.52% (inactive). With `CCOC(=O)Cc1nnc(-c2ccccc2)o1` the inhibition was -3.07% (inactive). In the case of `C#CCn1c(=NC(=O)c2ccc(Br)s2)sc2cccc(OC)c21`, the inhibition was 49.8% (inactive). In the case of `CCn1c(=O)cc(SCC(=O)N2CCN(c3ccccc3OC)CC2)c2ccccc21`, the inhibition was -4.03% (inactive). In the case of `COP(=O)(NC(=O)C(Cl)(Cl)Cl)OC`, the inhibition was -4.54% (inactive). For `Cc1ccc(SCC(=O)Nc2ccc(N3CCN(c4ccccc4)CC3)c(F)c2)cc1`, the inhibition was 3.11% (inactive). In the case of `CS(=O)(=O)NCCNc1ccc(C(F)(F)F)cc1[N+](=O)[O-]`, the inhibition was -3.33% (inactive). In the case of `COc1ccc(C2CC(=O)C(C=NCCO)=C(O)C2)cc1OC` (stereo unspecified), the inhibition was -9.01% (inactive). With `CN(CCc1cnn(C)c1)Cc1cn[nH]c1-c1ccc(-c2ccccc2)cc1` the inhibition was 3.7% (inactive). With `Cc1c(NC(=O)/C(=C\c2ccccc2)NC(=O)c2ccccc2)c(=O)n(-c2ccccc2)n1C` the inhibition was -13.7% (inactive). For `COc1ccc(OCC(=O)N/N=C2\CCCc3ccccc32)cc1`, the inhibition was 1.63% (inactive). With `O=C(NNS(=O)(=O)c1ccccc1Cl)c1nn(-c2ccc(F)cc2)ccc1=O` the inhibition was 2.66% (inactive). With `CCOc1ccc(-c2nnc(-c3ccc(OC)cc3)o2)cc1` the inhibition was 3.3% (inactive). In the case of `O=C(O)C(Oc1ccc2c(-c3ccccc3)cc(=O)oc2c1)c1ccccc1` (stereo unspecified), the inhibition was -7.84% (inactive). In the case of `O=C(O)COc1ccc2c(-c3ccccc3)cc(=O)oc2c1`, the inhibition was -6.46% (inactive). For `CC(Oc1ccc2c(-c3ccccc3)cc(=O)oc2c1)C(=O)O` (stereo unspecified), the inhibition was -19.3% (inactive). In the case of `CCOC(=O)C(Oc1ccc2c(-c3ccccc3)cc(=O)oc2c1)c1ccccc1` (stereo unspecified), the inhibition was 15.1% (inactive). For `CCOc1ccc(-c2nnc(-c3ccncc3)o2)cc1`, the inhibition was 7.35% (inactive). In the case of `N#Cc1ccc(NC(=O)c2cc(-c3cccs3)on2)cc1`, the inhibition was -3.45% (inactive). With `Cc1cc(C(=O)CSc2nnc(-c3ccc(Cl)cc3)n2C)c(C)n1CC1CCCO1` (stereo unspecified) the inhibition was -5.79% (inactive). With `CCn1c(=O)c(=O)[nH]c2cc(C(=O)NC3CCCC3)ccc21` the inhibition was -14.3% (inactive). For `COC(=O)c1cc(C)nc(Sc2ccccc2NC(C)=O)n1`, the inhibition was -6.62% (inactive). In the case of `COc1ccc(-c2cnc(N)nc2-c2ccc(OC)cc2O)cc1`, the inhibition was -8.12% (inactive). In the case of `Nc1ncc2c(n1)-c1ccccc1CC2`, the inhibition was 4.21% (inactive). In the case of `Cc1csc(NC(=O)CSc2ccc(-c3ccccc3)nn2)n1`, the inhibition was -4.14% (inactive). With `Cc1ccc(CNC(=O)CSc2ccc(-c3ccccn3)nn2)cc1` the inhibition was 9.75% (inactive). In the case of `CCOC(=O)c1ccc(NC(=O)CSc2ccc(-c3ccncc3)nn2)cc1`, the inhibition was 78% (inactive). For `CC(=O)Nc1cccc(NC(=O)CSc2ccc(-c3ccccn3)nn2)c1`, the inhibition was 5.52% (inactive). For `Cc1nnc(NC(=O)CSc2ccc(-c3ccccn3)nn2)s1`, the inhibition was -8.09% (inactive). In the case of `Cc1nonc1NC(=O)CSc1ccc(-c2ccccc2)nn1`, the inhibition was 29.3% (inactive). In the case of `Cc1ccc(-c2ccc(SCC(=O)Nc3cc(C)on3)nn2)cc1`, the inhibition was 1.42% (inactive). With `CCOC(=O)c1ccccc1NC(=O)CSc1ccc(-c2cccnc2)nn1` the inhibition was 1.73% (inactive). In the case of `CC(C)CNC(=O)c1cccc(NC(=O)C(C)Oc2ccccc2)c1` (stereo unspecified), the inhibition was 9.89% (inactive).
